Data on 20 compounds can be found in PubChem BioAssay (Tox21).

A short description of experiment [1]: qHTS assay to test for compound auto fluorescence at 535 nm (green) in HEK293 cells (AID 720680).
Experiment [2] in a line: qHTS assay to test for compound auto fluorescence at 460 nm (blue) in HEK293 cell free culture (AID 720681). An outline of the steps:
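Compounds were added to cell-free DMEM with 10% FBS and fluorescence read directly. The blue channel used 405 nm excitation and 460 nm emission, with triamterene as the reference fluorophore.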
For orientation: In qHTS, concentration-response curves come from the screen itself.

The nature of experiment [3]: qHTS assay to test for compound auto fluorescence at 535 nm (green) in HEK293 cell free culture (AID 720682). An outline of the steps:
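Each library compound, or DMSO control, is added by pintool to medium alone, comprising DMEM and 10% FBS. Emission at 535 nm following 485 nm excitation is quantified against fluorescein.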

Experiment [4] is described as follows: qHTS assay to test for compound auto fluorescence at 590 nm (red) in HEK293 cell free culture (AID 720683). An outline of the steps: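 Cell-free wells of DMEM with 10% FBS received compound, and intrinsic fluorescence was read at excitation/emission 540/590 nm. Values expressed as equivalence to Rose Bengal sodium.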
The nature of experiment [5]: qHTS assay to test for compound auto fluorescence at 590 nm (red) in HepG2 cell free culture (AID 720684). An outline of the steps:
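Auto fluorescence equivalency versus Rose Bengal sodium, red channel Ex/Em 540/590 nm; compounds in cell-free MEM/10% FBS; DMSO vehicle control.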

Experiment [6] is described as follows: qHTS assay to test for compound auto fluorescence at 460 nm (blue) in HepG2 cell free culture (AID 720685). Put shortly: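 Cell-free plates of MEM plus 10% FBS received 23 nL compound or DMSO vehicle; blue-channel (405/460 nm) intensity scored against triamterene as reference fluorophore.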
Experiment [7] can be described thus: qHTS assay to test for compound auto fluorescence at 535 nm (green) in HepG2 cell free culture (AID 720686).
The nature of experiment [8]: qHTS assay to test for compound auto fluorescence at 460 nm (blue) in HepG2 cells (AID 720687). An outline of the steps: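 HepG2 cells in MEM with 10% FBS, attached overnight at 37 C, were exposed to compound or DMSO for 1 hr at 37 C, 5% CO2. Blue fluorescence was read at 405/460 nm, with triamterene as reference fluorophore.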
The target of experiment [9] is Glucocorticoid receptor (Homo sapiens) (UniProt P04150). The experiment in a line: qHTS assay to identify small molecule agonists of the glucocorticoid receptor (GR) signaling pathway (AID 720691; active means well fitted activation curve with a large enough effect in the signal ratio in the repeat runs, not every such curve was filed as active; the % refers to the signal ratio). An outline of the steps:
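Compounds in DMSO, alongside positive controls, were added to GR-bla HeLa reporter cells and incubated 18 h at 37 C; GRE-driven beta-lactamase was detected by fluorescence after 2 h with FRET substrate at room temperature.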

Experiment [10] has the same target. The experiment in a line: qHTS assay to identify small molecule antagonists of the glucocorticoid receptor (GR) signaling pathway (AID 720692; active means well fitted inhibition curve with a large enough effect in the signal ratio in the repeat runs, not every such curve was filed as active; the % refers to the signal ratio; further: potency means the concentration at half of the fitted maximal effect). An outline of the steps: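 In a 1536-well cell format, compounds were added 4 h after seeding GR-bla HeLa cells, together with dexamethasone at 5 nM final; reporter activity was measured by FRET-substrate fluorescence following 18 h at 37 C.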

SMILES strings stand for the structures. Results filed as inconclusive are left out. More than one record can exist for a structure, and the calls need not agree. The source made the active and inactive calls. Unless noted, the call rests on the fitted dose curve; in most records, active means well fitted curve in the direction sought with a large enough effect in the repeat runs; inconclusive means weak or mixed curves; inactive means flat fitted curve, though single readings scatter.
On the % scale 0 is the no-effect control and ±100 the full control effect.

Sequence of Glucocorticoid receptor (Homo sapiens) (P04150 whole entry, looked up): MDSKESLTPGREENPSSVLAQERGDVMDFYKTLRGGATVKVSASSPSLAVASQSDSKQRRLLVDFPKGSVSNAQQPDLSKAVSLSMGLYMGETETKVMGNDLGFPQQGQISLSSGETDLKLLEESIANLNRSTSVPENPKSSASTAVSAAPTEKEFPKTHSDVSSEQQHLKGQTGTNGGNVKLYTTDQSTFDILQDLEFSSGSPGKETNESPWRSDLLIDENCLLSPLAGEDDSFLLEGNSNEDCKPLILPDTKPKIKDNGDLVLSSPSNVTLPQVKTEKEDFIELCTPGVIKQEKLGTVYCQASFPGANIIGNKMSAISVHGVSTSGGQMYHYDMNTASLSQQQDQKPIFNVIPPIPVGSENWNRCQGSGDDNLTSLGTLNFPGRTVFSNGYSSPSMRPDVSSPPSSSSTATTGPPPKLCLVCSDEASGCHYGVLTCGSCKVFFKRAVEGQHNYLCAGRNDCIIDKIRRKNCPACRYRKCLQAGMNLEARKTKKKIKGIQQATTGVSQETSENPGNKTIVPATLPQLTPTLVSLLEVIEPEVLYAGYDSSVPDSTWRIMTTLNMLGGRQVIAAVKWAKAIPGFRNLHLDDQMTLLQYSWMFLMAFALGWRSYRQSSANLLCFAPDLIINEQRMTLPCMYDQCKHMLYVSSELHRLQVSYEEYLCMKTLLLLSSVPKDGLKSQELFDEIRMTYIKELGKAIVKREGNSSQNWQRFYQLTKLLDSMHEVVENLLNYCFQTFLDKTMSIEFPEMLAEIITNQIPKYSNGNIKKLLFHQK

In the case of `O=C(O)c1ccc2cc(C(=O)O)ccc2c1`, the Potency entry in [1], in experiment [2], in experiment [3], in [4], in experiment [5] and in [6] was “inactive” throughout. The Potency result in experiment [7], in experiment [8], in experiment [9] and in experiment [10] was “inactive” throughout.
With `CCCC[P+](C)(CCCC)CCCC`, the Potency result in experiment [1], in experiment [2], in experiment [3], in experiment [4], in experiment [5] and in experiment [6] was “inactive” in each case. The Potency entry in experiment [7], in experiment [8] and in experiment [9] was “inactive” each time.
For the compound `S=C([S-])NCCNC(=S)[S-].S=C([S-])NCCNC(=S)[S-].[Mn+2].[Zn+2]`, the Potency result in experiment [1], in experiment [2], in experiment [3], in experiment [4], in experiment [5] and in experiment [6] was “inactive” throughout. Further, the Potency result in experiment [7], in [8] and in experiment [9] was “inactive” in each case.
With `Cc1c(C)c2c(c(C)c1O)CC[C@@](C)(CCC[C@H](C)CCC[C@H](C)CCCC(C)C)O2`, the Potency entry in experiment [1], in [2], in experiment [3], in experiment [4], in experiment [5] and in experiment [6] was “inactive” throughout. For the same compound, the Potency entry in experiment [7], in experiment [8] and in experiment [9] was “inactive” each time.
With `CCCCOC(=O)CC`, the Potency result in experiment [1], in experiment [2], in experiment [3], in experiment [4], in [5] and in experiment [6] was “inactive” in each case. The Potency result in experiment [7], in [8], in experiment [9] and in experiment [10] was “inactive” each time.
As to `C[C@H]1NCc2cc(-c3ccc4c(=O)c(C(=O)O)cn(C5CC5)c4c3OC(F)F)ccc21`, the Potency entry in experiment [1], in experiment [2], in experiment [3], in experiment [4], in [5] and in experiment [6] was “inactive” in each case. Moreover, the Potency result in experiment [7], in [8], in [9] and in experiment [10] was “inactive” throughout.
Regarding `OC[C@H]1O[C@H](O[C@H]2O[C@H](CO)[C@@H](O)[C@H](O)[C@H]2O)[C@H](O)[C@@H](O)[C@@H]1O`, the Potency result in experiment [1], in [2], in experiment [3], in experiment [4], in [5] and in experiment [6] was “inactive” throughout. For the same compound, the Potency entry in [7], in experiment [8], in experiment [9] and in experiment [10] was “inactive” each time.
For the compound `CC(N=C(NC#N)Nc1ccncc1)C(C)(C)C` (configuration not stated), the Potency entry in experiment [1], in [2], in experiment [3], in [4], in experiment [5] and in [6] was “inactive” in each case. Also, the Potency entry in [7], in experiment [8], in [9] and in experiment [10] was “inactive” each time.
Take `Nc1nc(N)nc(-c2cc(Cl)ccc2Cl)n1`: the Potency result in experiment [1], in experiment [2], in [3], in experiment [4], in experiment [5] and in [6] was “inactive” throughout. For the same compound, the Potency result in [7], in experiment [8], in [9] and in [10] was “inactive” each time.
With `NC[C@H]1O[C@H](O[C@H]2[C@H](O[C@@H]3O[C@H](CO)[C@@H](O)[C@H]3O)C(O)[C@H](N)C[C@@H]2N)[C@H](N)[C@@H](O)[C@@H]1O` (some centres not stated), the fluorescence, % of fluorescein in experiment [1] was -0.0694% [at 18.6 µM] (inactive). In addition, the fluorescence, % of fluorescent control is -0.0104% [at 18.6 µM] (inactive) in experiment [2], 0.335% [at 18.6 µM] (inactive) in [4], 0.0653% [at 18.6 µM] (inactive) in experiment [6] and -0.0247% [at 18.6 µM] (inactive) in [8]. The activity change in experiment [3] is -0.144% [at 18.6 µM, stronger effect = higher value] (inactive). In experiment [5], the fluorescence, % of Rose Bengal was -0.0591% [at 18.6 µM] (inactive). Further, the fluorescence, % of fluorescein control in experiment [7] is -0.0227% [at 18.6 µM] (inactive). Besides, the Potency result in experiment [9] and in experiment [10] was “inactive” throughout.
As for `O=C1NC(=O)[C@@H]2CC=CC[C@H]12`, the Potency result in experiment [1], in [2], in experiment [3], in [4], in [5] and in experiment [6] was “inactive” throughout. For the same compound, the Potency result in experiment [7], in [8], in experiment [9] and in experiment [10] was “inactive” throughout.
As for `CCN(CC)C(=O)c1cc(S(=O)(=O)Cc2ccccc2)c(N2CCC(c3ccccc3)CC2)cc1N(CC)CCN(C)C`, the Potency entry in [1], in [2], in experiment [3], in [4], in [5] and in experiment [6] was “inactive” in each case. The Potency result in experiment [7], in [8] and in experiment [9] was “inactive” throughout. Besides, the Potency in experiment [10] is 21.3 µM (active) and inactive.
Consider `Clc1ccnc(Cl)n1`, for which the Potency result in experiment [1], in experiment [2], in experiment [3], in experiment [4], in experiment [5] and in [6] was “inactive” in each case. The Potency result in [7], in experiment [8], in [9] and in experiment [10] was “inactive” throughout.
On to `Cc1nc(-c2ccc(Cl)cc2)oc1COC(C)(C)C(=O)O`, for which the Potency entry in experiment [1], in experiment [2], in experiment [3], in experiment [4], in [5] and in experiment [6] was “inactive” throughout. The Potency result in [7], in experiment [8], in [9] and in experiment [10] was “inactive” throughout.
`C=C(C)c1cccc(C(=C)C)c1`: the Potency result in experiment [1], in experiment [2], in experiment [3], in [4], in experiment [5] and in experiment [6] was “inactive” throughout. In addition, the Potency result in [7], in experiment [8], in experiment [9] and in [10] was “inactive” in each case.
Take `CCCCC(CC)COC(=O)CCCCC(=O)OCc1ccccc1` (configuration not stated): the Potency entry in experiment [1], in experiment [2], in experiment [3], in experiment [4], in experiment [5] and in experiment [6] was “inactive” throughout. Further, the Potency result in [7], in experiment [8], in experiment [9] and in experiment [10] was “inactive” throughout.
In the case of `CN(C)C(=O)COC(=O)Cc1ccc(OC(=O)c2ccc(N=C(N)N)cc2)cc1`, the Potency entry in experiment [1], in experiment [2], in experiment [3], in experiment [4], in [5] and in experiment [6] was “inactive” each time. Moreover, the Potency result in experiment [7], in experiment [8], in [9] and in experiment [10] was “inactive” throughout.
With `CCCCCCCC`, the Potency result in experiment [1], in experiment [2], in experiment [3], in experiment [4], in [5] and in experiment [6] was “inactive” in each case. Besides, the Potency result in [7], in experiment [8], in [9] and in experiment [10] was “inactive” throughout.
Turning to `C#C[C@]1(OC(C)=O)CC[C@H]2[C@@H]3CCC4=C[C@@H](OC(C)=O)CC[C@@H]4[C@H]3CC[C@@]21C`, the Potency entry in experiment [1], in [2], in experiment [3], in [4], in experiment [5] and in experiment [6] was “inactive” in each case. Further, the Potency entry in experiment [7], in experiment [8] and in experiment [9] was “inactive” in each case. Moreover, in [10], the Potency was 9.52 µM (active).
Consider `CC(C)(C)c1ccc(C(O)CCCN2CCC(C(O)(c3ccccc3)c3ccccc3)CC2)cc1` (configuration not stated), for which the Potency entry in experiment [1], in experiment [2], in experiment [3], in experiment [4], in experiment [5] and in [6] was “inactive” in each case. Besides, the Potency result in experiment [7], in experiment [8], in [9] and in [10] was “inactive” in each case.
